Results filed as inconclusive are left out. Active and inactive are the calls of the source. Unless noted, calls follow the shape of the dose curve; as a rule, active = well fitted curve in the direction sought with a large enough effect; inconclusive = small, poorly fitted or top-dose-only effect, or another doubt; inactive = no such curve, though single readings can be large; an effect the other way counts as inactive or inconclusive.
How the values were obtained:
[1] = AP1 Signaling Pathway (AID 357; active = well fitted curve in either direction with a large enough effect, not every such curve was filed as active;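 also: ME-180 reporter cells stimulated with EGF at its EC50 level; % is scaled to controls: 0 for no effect and ±100 for the full control effect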); conditions: ME-180 AP-1-bla reporter, EGF-induced, beta-lactamase ratio, 5 h; at 17.2 µM (top of the series) unless noted
In short: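 Titration-series screen for positive or negative modulators of EC50 EGF-induced signaling in ME-180 cells carrying an AP-1-driven beta-lactamase reporter. After 5 hours at 37 degrees Celsius, CCF4 460nm/530nm emission ratio gave %Activity; AC50 values derived.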

[2] = target: Cytochrome P450 1A2 (Homo sapiens) (UniProt P05177); experiment: p450-cyp1a2 (AID 410; calls by dose curve; also: potency is read from the fitted curve at half-maximal effect;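 as to activity change, negative = inhibition: -100% = full effect of reference inhibitor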)
Chain of Cytochrome P450 1A2 (Homo sapiens) (P05177 whole entry, looked up): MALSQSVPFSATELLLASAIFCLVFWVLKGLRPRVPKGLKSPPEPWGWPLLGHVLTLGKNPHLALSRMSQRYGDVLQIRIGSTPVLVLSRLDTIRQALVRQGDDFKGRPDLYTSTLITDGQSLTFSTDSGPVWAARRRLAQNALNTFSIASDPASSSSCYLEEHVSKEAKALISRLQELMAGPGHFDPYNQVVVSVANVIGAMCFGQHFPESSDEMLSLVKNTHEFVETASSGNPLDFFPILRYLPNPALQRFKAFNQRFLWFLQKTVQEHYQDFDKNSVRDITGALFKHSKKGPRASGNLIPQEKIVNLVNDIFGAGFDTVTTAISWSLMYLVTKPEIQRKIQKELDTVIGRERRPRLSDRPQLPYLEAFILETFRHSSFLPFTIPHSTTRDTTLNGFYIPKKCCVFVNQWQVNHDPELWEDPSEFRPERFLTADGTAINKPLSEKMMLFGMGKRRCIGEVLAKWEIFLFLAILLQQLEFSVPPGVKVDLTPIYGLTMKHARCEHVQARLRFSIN
In short: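 Luminescent readout of luciferin formed from Luciferin-ME by human CYP1A2; data normalized against complete inhibition by 57 uM furafylline. Enzyme 20nM, substrate 100uM at Km, 100mM KPO4 buffer, 60 min reaction at room temperature.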

[3] = NFAT Signaling Pathway (AID 444; active = well fitted curve in either direction with a large enough effect, not every such curve was filed as active;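 also: carbachol stimulus at about its EC50 of 1 µM final; % is scaled to controls: 0 for no effect and ±100 for the full control effect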); conditions: Jurkat NFAT-bla M1, carbachol, beta-lactamase ratio, 5 h; at 17.2 µM (top of the series) unless noted
In short: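 Read-out: CCF4 FRET ratio (460 nm/530 nm) after 1 h RT dye loading, used for %activity and AC50 from titration series. Cells: Jurkat NFAT-β-lactamase/M1 line, treated with compound plus 1 uM carbachol for 5 h, 37 °C.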

[4] = Stat Signaling Pathway (AID 446; active = well fitted curve in either direction with a large enough effect, not every such curve was filed as active;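 also: ME-180 cervical cancer cells given 40 pM IL-6 alongside compound; SIE-controlled beta-lactamase reporter measured as 460/530 nm FRET emission ratio; % is scaled to controls: 0 for no effect and ±100 for the full control effect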)
In short: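 Screening format detects activators and inhibitors alike: ME-180 SIE-bla cells stimulated at 40 pM IL-6 for 5 hrs with compound, then dual-emission beta-lactamase read at 405 nm excitation.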

[5] = target: Glucocorticoid receptor (Homo sapiens) (UniProt P04150); experiment: GR-GFP Redistribution (AID 450;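 active = compounds whose dose series gives a full or clear partial fitted curve of increased nuclear translocation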; also: potency is read from the fitted curve at half-maximal effect); conditions: U2OS GR-GFP nuclear translocation, laser cytometry, 2 h
Chain of Glucocorticoid receptor (Homo sapiens) (P04150 whole entry, looked up, the tested form may be a part): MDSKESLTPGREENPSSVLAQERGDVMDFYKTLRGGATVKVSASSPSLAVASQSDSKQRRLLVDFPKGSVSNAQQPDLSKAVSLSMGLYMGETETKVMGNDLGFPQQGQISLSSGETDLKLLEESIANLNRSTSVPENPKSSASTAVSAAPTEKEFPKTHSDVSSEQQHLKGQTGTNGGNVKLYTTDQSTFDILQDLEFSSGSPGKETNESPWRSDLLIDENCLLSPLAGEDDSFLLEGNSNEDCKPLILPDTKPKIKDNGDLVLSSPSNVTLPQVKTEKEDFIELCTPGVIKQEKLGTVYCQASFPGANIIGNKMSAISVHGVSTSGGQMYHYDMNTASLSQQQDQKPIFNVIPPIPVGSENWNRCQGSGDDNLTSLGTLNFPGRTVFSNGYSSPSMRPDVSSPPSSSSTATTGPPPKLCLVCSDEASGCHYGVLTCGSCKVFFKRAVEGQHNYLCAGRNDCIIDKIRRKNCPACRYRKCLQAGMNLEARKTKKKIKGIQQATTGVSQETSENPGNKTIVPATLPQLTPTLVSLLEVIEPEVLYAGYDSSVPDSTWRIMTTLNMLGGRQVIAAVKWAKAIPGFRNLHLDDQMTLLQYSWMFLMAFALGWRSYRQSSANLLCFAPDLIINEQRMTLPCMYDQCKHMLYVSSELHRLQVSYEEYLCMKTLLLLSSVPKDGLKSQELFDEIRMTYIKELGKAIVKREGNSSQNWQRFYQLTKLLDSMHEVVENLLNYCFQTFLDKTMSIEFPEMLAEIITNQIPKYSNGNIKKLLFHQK

[6] = target: Glucocorticoid receptor (Homo sapiens) (UniProt P04150); experiment: GR-EFC Redistribution (AID 451; calls by dose curve; also: potency is read from the fitted curve at half-maximal effect); conditions: CHO-K1 GR-EFC translocation, beta-gal luminescence, 2 h
In short: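 Translocation of GR-ED fusion to nuclear EA restores b-gal, read by luminescence after 1 h room-temperature detection. Engineered CHO-K1 biosensor cells, 1,000/well, exposed 2 h at 37 C to titrations up to 46 uM final.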

[7] = target: 3',5'-cyclic-AMP phosphodiesterase 4B (Homo sapiens) (UniProt Q07343); experiment: qHTS Assay for Inhibitors of PDE-IV (AID 607; active = well fitted activation curve with a large enough effect in the main read-out, with a control signal flat, not every such curve was filed as active; also: % of control where 0% means no effect)
Chain of 3',5'-cyclic-AMP phosphodiesterase 4B (Homo sapiens) (Q07343 whole entry, looked up): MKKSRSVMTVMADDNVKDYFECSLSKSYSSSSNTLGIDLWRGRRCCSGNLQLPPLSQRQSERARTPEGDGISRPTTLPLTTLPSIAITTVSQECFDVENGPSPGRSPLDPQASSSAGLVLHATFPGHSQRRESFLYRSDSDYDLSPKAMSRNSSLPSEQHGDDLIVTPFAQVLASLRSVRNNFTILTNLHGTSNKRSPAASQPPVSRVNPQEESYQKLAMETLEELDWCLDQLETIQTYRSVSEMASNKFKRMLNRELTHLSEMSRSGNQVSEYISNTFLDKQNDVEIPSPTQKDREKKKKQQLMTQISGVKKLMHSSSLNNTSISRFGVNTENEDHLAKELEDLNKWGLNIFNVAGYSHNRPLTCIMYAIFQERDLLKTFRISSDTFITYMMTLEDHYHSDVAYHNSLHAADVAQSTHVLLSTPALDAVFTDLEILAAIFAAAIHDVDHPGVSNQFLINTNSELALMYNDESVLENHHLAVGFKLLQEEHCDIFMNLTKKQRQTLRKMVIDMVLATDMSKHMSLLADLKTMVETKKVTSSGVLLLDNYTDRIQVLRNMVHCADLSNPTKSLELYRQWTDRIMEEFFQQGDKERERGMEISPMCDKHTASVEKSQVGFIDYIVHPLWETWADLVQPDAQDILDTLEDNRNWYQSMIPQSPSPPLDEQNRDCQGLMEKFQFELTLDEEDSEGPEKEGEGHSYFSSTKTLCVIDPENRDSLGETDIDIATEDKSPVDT
In short: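 The readout is membrane depolarisation from a cAMP-sensing CNG channel, detected with a potential dye at ex 535/em 590. Cells were HEK293-derived (endogenous PDE-IV) at 1000 cells/well, titrated up to 22.9 uM final.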

[8] = target: Cytochrome P450 2C9 (Homo sapiens) (UniProt P11712); experiment: qHTS Assay for Inhibitors and Substrates of Cytochrome P450 2C9 (AID 883); also: % is scaled to controls: 0 for no effect and ±100 for the full control effect; nearly all actives have a fitted effect of over 60% in size
Chain of Cytochrome P450 2C9 (Homo sapiens) (P11712 whole entry, looked up): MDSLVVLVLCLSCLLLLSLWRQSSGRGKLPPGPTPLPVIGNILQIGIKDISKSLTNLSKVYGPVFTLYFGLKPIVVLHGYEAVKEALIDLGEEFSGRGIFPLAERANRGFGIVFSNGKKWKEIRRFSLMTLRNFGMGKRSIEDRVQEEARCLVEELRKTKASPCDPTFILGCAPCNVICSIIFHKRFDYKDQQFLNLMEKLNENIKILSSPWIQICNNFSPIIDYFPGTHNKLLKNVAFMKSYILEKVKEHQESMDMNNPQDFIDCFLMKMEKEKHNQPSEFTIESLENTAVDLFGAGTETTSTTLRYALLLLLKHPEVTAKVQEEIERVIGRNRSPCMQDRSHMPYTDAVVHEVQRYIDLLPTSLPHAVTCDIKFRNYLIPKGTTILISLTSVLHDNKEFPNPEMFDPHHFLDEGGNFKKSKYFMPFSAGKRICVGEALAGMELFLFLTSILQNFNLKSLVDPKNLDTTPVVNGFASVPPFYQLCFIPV
In short: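 Luminescent read-out of deoxyluciferin hydroxylation, normalized to 57uM sulphaphenazole (AC100). Reaction: 10nM enzyme, 100uM Luciferin-H (equal to KM), 25mM KPO4, 10 min compound preincubation, then 60 min with NADPH regeneration, both at 37C.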

[9] = target: Cytochrome P450 2D6 (Homo sapiens) (UniProt P10635); experiment: qHTS Assay for Inhibitors and Substrates of Cytochrome P450 2D6 (AID 891);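 also: luciferin methyl ether substrate demethylated by CYP2D6 with NADPH regeneration; % is scaled to controls: 0 for no effect and ±100 for the full control effect; nearly all actives have a fitted effect of over 60% in size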
In short: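 Human CYP2D6 (5 nM) with 30 uM Luciferin-ME EGE (at Km) in 100 mM KPO4, compound preincubated 10 min, then NADPH regeneration system for 60 min at room temperature. Luciferin read by luminescence; normalized to 1.43 uM quinidine.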

[10] = target: Cytochrome P450 2C19 (Homo sapiens) (UniProt P33261); experiment: qHTS Assay for Inhibitors and Substrates of Cytochrome P450 2C19 (AID 899); also: % is scaled to controls: 0 for no effect and ±100 for the full control effect; nearly all actives have a fitted effect of over 60% in size
Chain of Cytochrome P450 2C19 (Homo sapiens) (P33261 whole entry, looked up): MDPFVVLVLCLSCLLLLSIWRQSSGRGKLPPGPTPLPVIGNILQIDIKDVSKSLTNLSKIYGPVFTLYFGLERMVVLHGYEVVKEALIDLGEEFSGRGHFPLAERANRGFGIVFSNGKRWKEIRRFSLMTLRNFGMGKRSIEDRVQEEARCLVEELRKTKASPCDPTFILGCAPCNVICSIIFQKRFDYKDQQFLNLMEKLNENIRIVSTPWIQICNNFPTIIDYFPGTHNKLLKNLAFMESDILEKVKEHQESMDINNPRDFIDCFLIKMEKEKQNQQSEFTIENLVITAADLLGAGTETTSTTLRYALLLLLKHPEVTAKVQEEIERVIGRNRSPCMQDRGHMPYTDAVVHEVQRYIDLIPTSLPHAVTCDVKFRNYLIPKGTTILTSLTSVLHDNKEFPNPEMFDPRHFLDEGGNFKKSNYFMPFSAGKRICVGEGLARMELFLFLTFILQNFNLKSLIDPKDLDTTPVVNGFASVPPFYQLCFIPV
In short: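 Luminescence readout of luciferin formed from 10uM Luciferin-H EGE (KM level) by 5 nM CYP2C19 in 50mM KPO4. 60 min NADPH-driven reaction at 37C after 10 min compound preincubation; data scaled to 57uM ketoconazole inhibition.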

[11] = target: Mitogen-activated protein kinase 10 (Mus musculus) (UniProt Q61831); experiment: JNK3 AlphaScreen Assay (AID 530; active = well fitted curve in either direction with a large enough effect, not every such curve was filed as active;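 also: kinase came from lysate of stimulated human HepG2 cells; signal reports phosphorylation of biotinylated GST-cJun 1-79 at Ser73 with 10 µM ATP; % is scaled to controls: 0 for no effect and ±100 for the full control effect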)
In short: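 Compound titrations were preincubated 15 minutes at room temperature with substrate, antibody and pre-activated JNK3-containing HepG2 lysate. Reactions were started with 10 uM ATP and stopped with EDTA-containing bead buffer for AlphaScreen detection.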

[12] = target: Guanine nucleotide-binding protein G(i) subunit alpha-1 (Homo sapiens) (UniProt P63096); experiment: qHTS Assay for Inhibitors of RGS12 GoLoco Motif Activity (Green Fluorophore) (AID 879);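 also: 0% = labeled peptide with Gαi1 and full inhibition = labeled peptide alone without protein; negative values mean loss of peptide binding seen as reduced polarization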
In short: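 Fluorescence polarization assay: 50 nM Gαi1 with 10 nM FITC-labeled RGS12 GoLoco peptide in 10 mM Tris pH 7.5, 150 mM NaCl, 0.1 mM GDP, 0.05% NP40, 10 min at room temperature with compound.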

[13] = qHTS Assay for Identification of Small Molecule Antagonists for NFkB Signaling Pathway (AID 895; active = well fitted inhibition curve with a large enough effect in the signal ratio, with a control signal flat, not every such curve was filed as active; the % refers to the signal ratio; also: potency is read from the fitted curve at half-maximal effect)
In short: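 Beta-lactamase reporter read-out (460 and 530 nm emission ratio, 405 nm excitation, 2 hrs substrate loading RT) after 5 hr stimulation with 10 pM TNF alpha in compound-treated NFkB-bla ME-180 cells in low-serum medium.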

[14] = target: Muscarinic acetylcholine receptor M1 (Rattus norvegicus) (UniProt P08482); experiment: qHTS Assay for Antagonists of Acetylcholine Muscarinic M1 Receptor: Kinetic Measurement of Intracellular Calcium Response (AID 943);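 also: Fluo-4 calcium signal as peak divided by basal fluorescence over 4 min; nearly all actives have a fitted effect of over 75% in size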
Chain of Muscarinic acetylcholine receptor M1 (Rattus norvegicus) (P08482 whole entry, looked up): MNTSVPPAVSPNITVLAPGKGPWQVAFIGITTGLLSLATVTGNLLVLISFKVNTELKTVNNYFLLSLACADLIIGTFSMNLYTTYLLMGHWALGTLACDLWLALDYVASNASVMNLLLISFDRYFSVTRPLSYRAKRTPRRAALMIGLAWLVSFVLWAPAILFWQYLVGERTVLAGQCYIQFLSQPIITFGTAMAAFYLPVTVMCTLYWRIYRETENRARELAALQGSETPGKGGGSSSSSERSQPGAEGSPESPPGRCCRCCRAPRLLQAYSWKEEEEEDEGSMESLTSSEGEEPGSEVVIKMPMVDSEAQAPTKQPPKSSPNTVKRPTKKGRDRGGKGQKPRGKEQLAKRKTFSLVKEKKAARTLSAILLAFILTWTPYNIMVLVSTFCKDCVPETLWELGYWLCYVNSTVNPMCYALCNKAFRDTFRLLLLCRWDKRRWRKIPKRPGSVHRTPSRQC
In short: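 Rat M1-CHO cells, 2000/well, overnight → Fluo-4 no-wash dye with probenecid, 1 h 37C → compound 10 min, room temp → basal read 6 s → carbachol EC80 (100 nM) → 4 min kinetic read; peak/basal.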

[15] = target: Muscarinic acetylcholine receptor M1 (Rattus norvegicus) (UniProt P08482); experiment: qHTS Assay for Antagonists of Acetylcholine Muscarinic M1 Receptor: Measurement of IP-One Response (AID 944); also: nearly all actives have a fitted effect of over 75% in size
In short: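 M1-CHO (rat), 2000 cells/well, overnight recovery; cpd 10 min; carbachol EC80 (200 nM), 30 min, HEPES buffer + 50 mM LiCl pH 7.4; IP-One HTRF, Ex 337, Em 620/665 nm.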

[16] = target: Pyruvate kinase PKM (Homo sapiens) (UniProt P14618); experiment: qHTS Assay for Activators of Human Muscle Pyruvate Kinase (AID 954; active = well fitted curve in the direction sought with a large enough effect, not every such curve was filed as active;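 also: 0% = uninhibited enzyme and -100% = no enzyme or full thiadiazolimine inhibition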)
Chain of Pyruvate kinase PKM (Homo sapiens) (P14618 whole entry, looked up): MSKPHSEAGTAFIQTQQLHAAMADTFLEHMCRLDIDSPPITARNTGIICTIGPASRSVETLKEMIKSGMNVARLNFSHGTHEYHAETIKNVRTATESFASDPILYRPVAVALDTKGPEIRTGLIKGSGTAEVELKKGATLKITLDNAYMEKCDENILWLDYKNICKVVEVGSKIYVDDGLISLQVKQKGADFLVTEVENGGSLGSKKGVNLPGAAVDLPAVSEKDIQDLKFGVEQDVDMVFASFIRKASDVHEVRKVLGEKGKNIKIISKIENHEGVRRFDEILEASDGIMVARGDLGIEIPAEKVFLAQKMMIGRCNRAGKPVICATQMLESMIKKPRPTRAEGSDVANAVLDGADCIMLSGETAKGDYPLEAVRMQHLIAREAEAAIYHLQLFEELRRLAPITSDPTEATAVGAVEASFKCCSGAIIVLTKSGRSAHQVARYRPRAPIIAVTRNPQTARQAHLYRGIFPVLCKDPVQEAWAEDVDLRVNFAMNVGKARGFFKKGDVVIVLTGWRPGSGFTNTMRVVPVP
In short: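 Reaction: 0.1 nM purified PKM2 with 0.5 mM phosphoenolpyruvate and 0.1 mM ADP, room temperature, 1 h. Readout: luciferase-based ATP luminescence after stop reagent. Activators judged against a 0.3 nM enzyme column.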

[17] = target: Alpha-galactosidase (Coffea arabica) (UniProt Q42656); experiment: Counterscreen for Glucocerebrosidase Inhibitors: qHTS Assay for Coffee Bean alpha-Galactosidase at pH 4.5 (AID 957);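 also: plate controls were enzyme alone for no effect and no enzyme for full effect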
Chain of Alpha-galactosidase (Coffea arabica) (Q42656 whole entry, looked up): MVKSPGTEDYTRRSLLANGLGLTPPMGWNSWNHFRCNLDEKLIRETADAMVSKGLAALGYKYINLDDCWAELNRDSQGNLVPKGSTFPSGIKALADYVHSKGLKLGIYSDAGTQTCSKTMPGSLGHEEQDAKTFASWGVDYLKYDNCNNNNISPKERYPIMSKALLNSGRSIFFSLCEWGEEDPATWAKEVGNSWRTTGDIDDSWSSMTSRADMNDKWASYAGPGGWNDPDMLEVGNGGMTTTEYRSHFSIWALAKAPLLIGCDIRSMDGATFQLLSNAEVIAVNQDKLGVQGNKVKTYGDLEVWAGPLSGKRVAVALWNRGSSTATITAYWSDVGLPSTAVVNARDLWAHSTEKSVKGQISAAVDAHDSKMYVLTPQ
In short: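 Coffee bean alpha-galactosidase 2 nM, substrate 4-MU-alpha-Gal 80 uM, pH 4.5 citrate/Tween-20, 20 min RT. Cpd titration 0.7 nM–77 uM. Stop pH 10, fluorescence 365/440 nm; Hill-equation AC50.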

[18] = target: Alpha-galactosidase A (Homo sapiens) (UniProt P06280); experiment: Counterscreen for Glucocerebrosidase Inhibitors: qHTS Assay for Human alpha-Galactosidase at pH 4.5 (AID 992); also: 0% is about no effect
Chain of Alpha-galactosidase A (Homo sapiens) (P06280 whole entry, looked up): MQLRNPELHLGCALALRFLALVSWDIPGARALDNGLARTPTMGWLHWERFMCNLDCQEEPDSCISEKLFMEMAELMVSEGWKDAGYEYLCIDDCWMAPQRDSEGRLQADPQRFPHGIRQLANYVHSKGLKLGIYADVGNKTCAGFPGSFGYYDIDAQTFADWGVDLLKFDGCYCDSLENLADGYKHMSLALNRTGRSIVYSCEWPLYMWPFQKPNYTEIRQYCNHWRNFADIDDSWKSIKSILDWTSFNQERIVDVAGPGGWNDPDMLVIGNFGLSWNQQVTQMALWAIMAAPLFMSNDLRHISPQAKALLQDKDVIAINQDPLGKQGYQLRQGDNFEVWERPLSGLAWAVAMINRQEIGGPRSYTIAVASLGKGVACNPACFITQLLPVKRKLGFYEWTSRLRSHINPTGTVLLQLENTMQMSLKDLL
In short: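 Concentration-response curves (0.7 nM to 77 uM final) were modeled with the Hill equation to give AC50. Reactions: 2 nM enzyme, 80 uM fluorogenic alpha-galactoside, pH 4.5 citric acid buffer, 20 min, room temperature.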

[19] = target: alpha-glucosidase (Oryza sativa, rice) (UniProt Q653V4); experiment: Counterscreen for Glucocerebrosidase Inhibitors: qHTS Assay for Rice alpha-Glucosidase at pH 5.0 (AID 997);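 also: 0% = full activity with enzyme and -100% = basal without enzyme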
In short: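 Rice alpha-glucosidase (4 nM final) with 400 uM 4-methylumbelliferyl-alpha-D-glucopyranoside in citrate buffer pH 5.0, 20 min at room temperature, stopped at pH 10; fluorescence 365/440 nm, compounds 0.7 nM–77 uM, AC50 from Hill fits.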

[20] = target: Alpha-galactosidase (Coffea arabica) (UniProt Q42656); experiment: Counterscreen for Glucocerebrosidase Inhibitors: qHTS Assay for Coffee Bean alpha-Galactosidase at pH 5.9 (AID 998);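 also: plate controls were uninhibited enzyme for no effect and no-enzyme basal signal for full effect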
In short: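 Compounds were titrated from 0.7 nM to 77 uM against green coffee bean alpha-galactosidase (2 nM) using 80 uM fluorogenic 4-methylumbelliferyl substrate. After 20 min at room temperature, reactions were stopped at pH 10 and read by fluorescence.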

[21] = qHTS Assay for Identification of Small Molecule Agonists for Thrombopoietin (TPO) Signaling Pathway (AID 917); also: % is scaled to controls: 0 for no effect and ±100 for the full control effect
In short: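 Murine Ba/F3 cells stably expressing human TPO receptor and a Glycoprotein IIb promoter–luciferase reporter were IL-3-starved overnight, then treated with compounds plus TPO (26 pM final, its EC50) for 24 hrs at 37 C; luminescence was read.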

N[C@]1(C(=O)O)CC[C@@H](C(=O)O)C1
inactive: activity change, negative = inhibition [1] -3.05% [at 38 µM] | Potency [2] | activity change, negative = inhibition [3] 7.68% [at 38 µM] | outcome [4] | Potency [5] > 46 µM | Potency [6] > 46 µM | outcome [7] | Potency [8] | Potency [9] | Potency [10]

C[C@]1(C(=O)O)[C@@H]2CC[C@@H](O2)[C@@]1(C)C(=O)O
inactive: Potency [2] | Potency [5] > 46 µM | Potency [6] > 46 µM | outcome [11] | outcome [7] | Potency [12] | Potency [10] | Potency [14] | Potency [15] | outcome [16] | outcome [17] | outcome [18] | outcome [19] | outcome [20]
active: activity change, negative = inhibition [1] -103% [at 38 µM] | Potency [13] 6.31 µM

COC[C@@H]1OC(=O)c2coc3c2[C@]1(C)C1=C(C3=O)[C@H]2CCC(=O)[C@]2(C)C[C@@H]1OC(C)=O
inactive: Potency [2] | Potency [5] > 46 µM | Potency [6] > 46 µM | outcome [7] | Potency [8] | Potency [9] | Potency [10]
active: activity change, negative = inhibition [1] -78.2% [at 38 µM]

CC[C@H](CO)NC(=O)[C@@H]1C=C2c3cccc4c3c(cn4C)C[C@@H]2N(C)C1
inactive: activity change, negative = inhibition [1] -3.22% [at 38 µM] | Potency [2] | activity change, negative = inhibition [3] -10.9% [at 38 µM] | outcome [11] | outcome [7] | Potency [13] | outcome [21] | outcome [16] | outcome [17] | outcome [18] | outcome [19] | outcome [20]

C[C@H](N)c1cccc(Cl)c1Cl
active: Potency [2] 1.26 µM
inactive: activity change, negative = inhibition [1] 19.1% [at 38 µM] | activity change, negative = inhibition [3] 7.99% [at 38 µM] | Potency [5] > 46 µM | Potency [6] > 46 µM | outcome [11] | outcome [7] | Potency [12] | outcome [21] | Potency [15] | outcome [16] | outcome [17] | outcome [18] | outcome [19] | outcome [20]

From PubChem BioAssay (NCATS)
